Test results taken from PubChem BioAssay (NCATS).
Inconclusive results are not listed. Entries that show only a call come without a potency. The source made the active and inactive calls. The call rests on the fitted dose curve; in most records, active means well fitted cell-killing curve with a large enough effect; inconclusive means small, poorly fitted or top-dose-only effect, or effect the other way; inactive means flat fitted curve, though single readings scatter.

System: Tov112D
Assay: Primary qHTS to identify gynecologic anti-cancer compounds using libraries of approved drugs and bioactive compounds (AID 1345084); further: nearly all actives have a fitted effect of over 55% in size
Settings: Gynecologic cancer cell panel viability, ATPlite luminescence, 48 h; series mostly up to 57.5 µM
How it was run: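 48 h compound exposure at 37 C, 5% CO2; five-point qHTS. ATPlite luminescence readout of cell ATP.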

| SMILES | Potency |
| --- | --- |
| COc1ccc2c(c1)c(CC(=O)OC/C=C(\C)CC/C=C(\C)CCC=C(C)C)c(C)n2C(=O)c1ccc(Cl)cc1 | inactive |
| NC(=O)NC1N=C([O][Al])NC1=O (stereo not given) | inactive |
| Fc1ccc(C(c2ccc(F)cc2)N2CCNCC2)cc1 | inactive |
| Cc1cccc(N(C)C(=S)Oc2ccc3c(c2)C2CCC3C2)c1 (stereo not given) | inactive |
| CCOC(=O)C1=C(C)NC(C)=C(C(=O)OCC)C1c1ccccc1/C=C/C(=O)OC(C)(C)C | inactive |
| Clc1ccc2c(c1)N=C(N1CCNCC1)c1ccccc1N2 | inactive |
| Cc1ccc(C(=O)C(=O)O)cc1C | inactive |
| COc1ccc(-n2nc(CCC(=O)N(C)O)cc2-c2ccc(Cl)cc2)cc1 | inactive |
| COc1ccc2nc(SCc3ncc(C)c(OC)c3C)[nH]c2c1 | inactive |
| CCc1cc2cc(OC)c(OC)cc2c(Cc2ccccc2)n1 | inactive |
| CC(=O)c1cc2ccccc2s1 | inactive |
| CC1CCCCN1CCCOC(=O)c1ccc(OC2CCCCC2)cc1 (stereo not given) | inactive |
| COC(=O)CCCCC(CCSS/C(CCO)=C(\C)N(C=O)Cc1cnc(C)nc1N)SC(C)=O (stereo not given) | inactive |
| CCn1ccc(NS(=O)(=O)c2ccc(N)cc2)nc1=O | inactive |
| O=C1NC(=O)/C(=C/c2ccc3c(c2)OC(F)(F)O3)S1 | inactive |
| Cc1sccc1Br | inactive |
| COc1ccccc1N1CCN(CC(O)COc2cc(OC)c(OC)c(OC)c2)CC1 (stereo not given) | inactive |
| N#CC1(c2ccc(F)cc2)CCC(=O)CC1 | inactive |
| COC(=O)c1cc(Cl)c(NC(C)=O)cc1OC | inactive |
| O=C1Nc2cc(Cl)ccc2Oc2ccccc21 | inactive |
